Assay results taken from the supplement of paper PMC9694430.
Several values for one entry are separate records, joined by “and”; a condition that tells them apart may be missing. Equal values may be shown once.

How the values were obtained:
Assay in all cases: thermal shift delta Tm vs DMSO control; higher = stronger stabilization (binding)
Details in all cases: 12.5 µM; protein concentration 2 µM
LOC_OS04G57630-cb004 = test system: LOC_OS04G57630-cb004
How it was run: (§1)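 Compounds dissolved in DMSO were added to purified rice kinase domain constructs, which had been expressed in E. coli, for differential scanning fluorimetry. Each well held 19.5 μl of 2 μM kinase in 100 mM potassium phosphate pH 7.5, 150 mM NaCl, 10% glycerol and 5 × SYPRO Orange. Fluorescence was followed from 25°C to 95°C at a rate of 0.05°C/s. Shifts in Boltzmann-fitted melting temperature are triplicate means relative to DMSO-only protein.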

LOC_OS05G07850-cb002 = test system: LOC_OS05G07850-cb002
How it was run: as §1

LOC_OS05G16824-cb004 = test system: LOC_OS05G16824-cb004
How it was run: as §1

LOC_OS05G28520-cb001 = test system: LOC_OS05G28520-cb001
How it was run: as §1

LOC_OS05G30820-cb001 = test system: LOC_OS05G30820-cb001
How it was run: as §1

LOC_OS05G43570-cb004 = test system: LOC_OS05G43570-cb004
How it was run: as §1

LOC_OS06G16330-cb003 = test system: LOC_OS06G16330-cb003
How it was run: as §1

LOC_OS06G22820-cb001 = test system: T1, LOC_OS06G22820-cb001
T1 sequence (whole entry): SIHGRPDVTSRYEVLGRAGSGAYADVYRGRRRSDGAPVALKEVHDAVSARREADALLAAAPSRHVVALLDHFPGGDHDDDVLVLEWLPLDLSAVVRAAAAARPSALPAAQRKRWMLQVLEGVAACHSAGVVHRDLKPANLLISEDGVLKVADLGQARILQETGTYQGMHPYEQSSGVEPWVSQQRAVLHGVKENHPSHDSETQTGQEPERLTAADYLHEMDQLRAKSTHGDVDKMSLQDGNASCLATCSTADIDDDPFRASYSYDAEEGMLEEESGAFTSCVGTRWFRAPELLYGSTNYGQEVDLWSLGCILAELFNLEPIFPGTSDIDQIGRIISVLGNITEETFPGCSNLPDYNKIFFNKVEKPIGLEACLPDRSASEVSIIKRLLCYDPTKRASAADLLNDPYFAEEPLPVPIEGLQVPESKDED
How it was run: as §1

LOC_OS07G06570-cb004 = test system: LOC_OS07G06570-cb004
How it was run: as §1

LOC_OS07G07230-cb001 = test system: LOC_OS07G07230-cb001
How it was run: as §1

Chain of LOC_OS06G16330-cb003 (as listed by the source): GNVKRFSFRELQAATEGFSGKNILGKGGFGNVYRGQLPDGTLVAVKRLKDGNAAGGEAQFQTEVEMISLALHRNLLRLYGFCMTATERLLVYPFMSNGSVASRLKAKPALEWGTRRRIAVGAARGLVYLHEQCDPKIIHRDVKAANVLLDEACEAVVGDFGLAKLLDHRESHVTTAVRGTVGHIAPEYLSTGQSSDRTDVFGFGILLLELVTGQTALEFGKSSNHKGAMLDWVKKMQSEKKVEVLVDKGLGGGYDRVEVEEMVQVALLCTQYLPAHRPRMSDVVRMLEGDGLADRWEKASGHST

Row | Compound | thermal shift delta Tm (LOC_OS04G57630-cb004) | thermal shift delta Tm (LOC_OS05G07850-cb002) | thermal shift delta Tm (LOC_OS05G16824-cb004) | thermal shift delta Tm (LOC_OS05G28520-cb001) | thermal shift delta Tm (LOC_OS05G30820-cb001) | thermal shift delta Tm (LOC_OS05G43570-cb004) | thermal shift delta Tm (LOC_OS06G16330-cb003) | thermal shift delta Tm (LOC_OS06G22820-cb001) | thermal shift delta Tm (LOC_OS07G06570-cb004) | thermal shift delta Tm (LOC_OS07G07230-cb001)
1 | N[C@@H]1CCCN(c2c(/C=C3\SC(=O)NC3=O)cccc2-c2ccccc2)C1 | 0.42 °C | 2.29 °C | -1.84 °C | 0.64 °C | 0.34 °C | -0.01 °C | -0.21 °C | 0.41 °C | 1.48 °C | 0.3 °C
2 | CNCc1ccc(-c2cc(-c3nc(-c4ccc(S(=O)(=O)C(C)C)cc4)cnc3N)on2)cc1 | 0.75 °C | 6.99 °C | -0.05 °C | 0.89 °C | 0.64 °C | 0.33 °C | 0.7 °C | 0.87 °C | 1.23 °C | 0.32 °C
3 | c1ccc(-c2[nH]ncc2-c2ccnc3ccccc23)nc1 | 0.26 °C | 3.02 °C | 0.42 °C | 0.19 °C | 0.24 °C | 0.65 °C | -2.93 °C | 0.08 °C | 0.81 °C | 0.53 °C
4 | COc1cc(OC)c(/C=C/S(=O)(=O)Cc2ccc(OC)c(NCC(=O)O)c2)c(OC)c1 | 0.06 °C | 0.2 °C | -0.41 °C | 0.21 °C | 0.62 °C | 0.71 °C | -0.1 °C | 0.75 °C | 0.87 °C | 0.29 °C
5 | CCc1ccc(/C=C2/SC(=S)NC2=O)cc1 | 0.22 °C | 2.65 °C | -3.64 °C | 1.2 °C | 0.82 °C | 1 °C | 0.48 °C | 1.04 °C | 1.65 °C | 0.27 °C
6 | Cc1cc(C(=O)Nc2nc3cccc(Cl)c3n2[C@@H]2CCCCN(C(=O)/C=C/CN(C)C)C2)ccn1 [Nazartinib (EGF816, NVS-816)] | 0.04 °C | 3.43 °C | -0.02 °C | 0.54 °C | 0.6 °C | 0.38 °C | 0.74 °C | 0.4 °C | 1.91 °C | 0.43 °C
7 | S=C(NCc1ccc2c(c1)OCO2)N1CCN(c2ncnc3c2oc2ccccc23)CC1 [Amuvatinib (MP-470)] | 0.4 °C | 1.46 °C | -4.2 °C | 0.42 °C | 0.8 °C | 0.49 °C | 1.01 °C | 0.7 °C | 0.32 °C | 0.06 °C
8 | Cc1cc2c(F)c(Oc3ncnn4cc(OC[C@@H](C)O)c(C)c34)ccc2[nH]1 | 0.32 °C | 2.97 °C | -0.74 °C | 0.85 °C | 0.47 °C | -0.02 °C | 0.19 °C | 0.53 °C | 0.51 °C | 0.51 °C
9 | CCCNC(=O)c1cn2ncnc(Nc3cc(C(=O)NC4CC4)ccc3C)c2c1C | 0.07 °C | 0.14 °C | -4.13 °C | 0.31 °C | 0.52 °C | 0.2 °C | -0.22 °C | 0.62 °C | 1.15 °C | 0.61 °C
10 | Nc1nccc(Oc2ccc3c(C(=O)Nc4cccc(C(F)(F)F)c4)cccc3c2)n1 | 0.43 °C | -1.62 °C | -1.01 °C | 0.93 °C | 0.73 °C | 0.58 °C | 0 °C | 0.99 °C | 1.61 °C | 0.15 °C
11 | Nc1cccc(-c2cc3c(Oc4cccc(O)c4)ncnc3[nH]2)c1 | 1.21 °C | 11.1 °C | 5.59 °C | 0.57 °C | 1.14 °C | 0.77 °C | 4.75 °C | 0.88 °C | 1.36 °C | -0.21 °C
12 | CC(C)(C)NS(=O)(=O)c1cncc(-c2cc(F)c3nc(N)nn3c2)c1 | 0.3 °C | 1.74 °C | 0.61 °C | 0.78 °C | 0.53 °C | 0.59 °C | 0.88 °C | 0.87 °C | 1.73 °C | 0.06 °C
13 | C#Cc1cccc(Nc2ncnc3cc(OCCOC)c(OCCO)cc23)c1 | 0.14 °C | 8.23 °C | 0.76 °C | -0.52 °C | 0.4 °C | 0.13 °C | 3.5 °C | 0.25 °C | 0.7 °C | -0.14 °C
14 | N#C/C(=C(/N)Sc1ccc(N)cc1)c1ccccc1C(F)(F)F | -0.02 °C | -0.43 °C | -2.13 °C | 0.13 °C | 0.55 °C | -0.02 °C | -0.1 °C | 0.8 °C | 0.09 °C | 0.16 °C
15 | Cn1cc(-c2ccc(F)c(C(F)(F)F)c2)nc1C1CCN(c2ncnc3[nH]ncc23)CC1 | 0.14 °C | 0.42 °C | -7.63 °C | 0.22 °C | 0.54 °C | 0.45 °C | 0.11 °C | 0.36 °C | 0.72 °C | 0.63 °C
16 | O=C1Nc2ccc(I)cc2/C1=C/c1cc(Br)c(O)c(Br)c1 | -0.66 °C | 7.59 °C | -3.03 °C | 2.07 °C | 1.54 °C | 0.73 °C | 1.63 °C | 0.94 °C | 1.22 °C | 1.47 °C
17 | CC(C)(C)c1cc(NC(=O)Nc2ccc(-c3cn4c(n3)sc3cc(OCCN5CCOCC5)ccc34)cc2)no1 [Quizartinib (AC220)] | 0.97 °C | 1.54 °C | -1.62 °C | 0.28 °C | 0.82 °C | 0.27 °C | 0 °C | 0.73 °C | 1.04 °C | 0.45 °C
18 | CNS(=O)(=O)Nc1nccc(Cc2c(C)c3ccc(Oc4ncccn4)cc3oc2=O)c1F | 0.3 °C | 0.16 °C | -1.72 °C | 0.32 °C | 0.47 °C | 0.49 °C | 0.47 °C | 0.62 °C | 1.63 °C | 0.51 °C
19 | Cc1cnc(-c2cnc(NCCNc3ccc(C#N)cn3)nc2-c2ccc(Cl)cc2Cl)[nH]1 | -0.09 °C and 0.72 °C | 4.65 °C and 4.93 °C | 1.04 °C and 0.06 °C | 0.2 °C and 0.82 °C | 0.54 °C and 0.26 °C | 0.69 °C and 1.04 °C | -0.09 °C and -0.17 °C | 0.67 °C and 1.04 °C | 0.67 °C and 1.49 °C | 0.25 °C and -0.23 °C
